In PubChem BioAssay (NCATS):
Inconclusive results are not listed. Active and inactive are the calls of the source. Unless noted, calls come from the whole dose curve; as a rule, active = well fitted curve in the direction sought with a large enough effect; inconclusive = small, poorly fitted or top-dose-only effect, or another doubt; inactive = no such curve, though single readings can be large; an effect the other way counts as inactive or inconclusive.

Assays:
[1] = Primary fluorescence-based thiol-reactive (MSTI) qHTS assay for identification of artifact compounds. (AID 1845221);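 note: thiol-reactive compounds lower the probe fluorescence signal; nearly all actives have a fitted effect of over 65% in size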
In short: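 Probe: MSTI 4 uM, PBS pH 7.4, 2% DMSO. Incubation 1 h, RT, light-protected. Readout fluorescence 525/598 nm.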

[2] = system: Nanoluciferase (engineered Oplophorus gracilirostris luciferase); assay: Primary Nanoluciferase (NLuc) qHTS assay for identification of artifact compounds. (AID 1845222);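 note: 0% = DMSO and -100% = no enzyme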
In short: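 Compounds are pinned into diluted (1:55) conditioned medium of NLuc-expressing S16 cells and held 15 min at room temperature protected from light. Nano-Glo substrate follows, and luminescence is read 5 min later.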

[3] = Primary redox qHTS assay for identification of artifact compounds. (AID 1845223);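 note: 0% = DMSO and 100% = reference compound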
In short: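 Amplex Red (25 uM) and HRP (250 mU/mL) in HBSS, with compounds for 15 min, then 250 uM DTT for 30 min, room temperature, dark. Fluorescence 525/598 nm read; normalized to DMSO and 10 uM DA3003; Hill fit.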

[4] = qHTS drug screen for cell cycle checkpoint inhibitors in PARPi-resistant BRCA-mutant ovarian cancer cell lines. (AID 1963452; calls by dose curve; note: potency is the fitted concentration of half-maximal effect); details: PEO1/OlaR viability, CellTiter-Glo luminescence, 96 h; for Z-AUC: stronger effect = lower value
In short: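 PEO1, PEO4 and PEO1/OlaR ovarian cancer cells, 600 per well, exposed 96 h at 37C to a dilution series. Viability read by CellTiter-Glo luminescence, normalized to DMSO and empty wells; activity summarized as Z-AUC.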

[5] = qHTS profiling for inhibitors of Plasmodium falciparum proliferation (AID 504749); note: potency is the fitted concentration of half-maximal effect;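 for activity, negative = inhibition: 0% = DMSO vehicle and full inhibition = artemisinin control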; for all read-outs here: nearly all actives have a fitted effect of over 60% in size; details: P. falciparum in erythrocytes, SYBR Green DNA, 72 h; for activity, negative = inhibition: at 28.7 µM (top of the series)
In short: (§1)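 Infected RBCs, 0.3% parasitemia/2.5% Hct final; cpd 72 h, 37 C, 5% CO2; lysis buffer with saponin/triton/SYBR Green I, o/n RT dark; FI 485/535; norm. to artemisinin (0.29 uM) and DMSO.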

3D7 = assay: as above; details: P. falciparum in erythrocytes, SYBR Green DNA, 72 h; series mostly up to 28.7 µM
In short: as §1

[6] = target: Cytochrome P450 3A4 (Homo sapiens) (UniProt P08684); assay: qHTS for inhibitors of CYP3A4 against the NCATS DSHEA and TCM libraries (AID 1919971);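 note: % is set by controls: 0 for no effect and ±100 for the full control effect; inhibition lowers luminescence from luciferin made by CYP3A4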
Chain of Cytochrome P450 3A4 (Homo sapiens) (P08684 whole entry, looked up): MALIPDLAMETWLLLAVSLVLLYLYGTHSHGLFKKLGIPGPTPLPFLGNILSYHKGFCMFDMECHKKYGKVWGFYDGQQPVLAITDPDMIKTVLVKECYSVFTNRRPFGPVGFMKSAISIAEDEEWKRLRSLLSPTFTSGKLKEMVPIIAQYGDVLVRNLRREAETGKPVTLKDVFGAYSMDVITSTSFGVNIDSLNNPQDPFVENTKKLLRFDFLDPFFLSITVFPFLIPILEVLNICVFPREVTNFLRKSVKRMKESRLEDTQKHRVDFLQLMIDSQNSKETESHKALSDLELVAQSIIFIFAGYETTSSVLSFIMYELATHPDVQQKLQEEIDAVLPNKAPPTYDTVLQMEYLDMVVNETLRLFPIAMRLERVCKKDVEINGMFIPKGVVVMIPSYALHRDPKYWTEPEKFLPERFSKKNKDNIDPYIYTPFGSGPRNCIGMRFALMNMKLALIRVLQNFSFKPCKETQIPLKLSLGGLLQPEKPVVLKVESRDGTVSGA
In short: (§2)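 Luminescent P450-Glo format: compounds preincubated 15 min with enzyme and luciferin substrate, reaction run 30-45 min after NADPH regeneration solution. Intraplate controls: ketoconazole for CYP3A4 and CYP2C19, sulfaphenazole for CYP2C9.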

[7] = target: Cytochrome P450 2D6 (Homo sapiens) (UniProt P10635); assay: qHTS for inhibitors of CYP2D6 against the NCATS DSHEA and TCM libraries (AID 1919972); note: % is set by controls: 0 for no effect and ±100 for the full control effect
Chain of Cytochrome P450 2D6 (Homo sapiens) (P10635 whole entry, looked up): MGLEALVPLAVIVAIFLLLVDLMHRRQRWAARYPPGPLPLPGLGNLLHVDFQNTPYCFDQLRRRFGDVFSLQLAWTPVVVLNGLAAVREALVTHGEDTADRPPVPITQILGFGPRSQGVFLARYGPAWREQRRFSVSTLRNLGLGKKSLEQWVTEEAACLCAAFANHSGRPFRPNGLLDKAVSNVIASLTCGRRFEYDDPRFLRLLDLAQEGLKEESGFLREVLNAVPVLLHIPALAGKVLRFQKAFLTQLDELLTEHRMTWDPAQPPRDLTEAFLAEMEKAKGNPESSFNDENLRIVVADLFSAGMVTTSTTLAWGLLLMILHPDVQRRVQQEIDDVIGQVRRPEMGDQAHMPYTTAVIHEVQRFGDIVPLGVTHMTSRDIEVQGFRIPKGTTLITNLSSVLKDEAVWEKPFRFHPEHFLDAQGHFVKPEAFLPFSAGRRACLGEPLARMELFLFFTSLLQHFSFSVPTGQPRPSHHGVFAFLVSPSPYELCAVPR
In short: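 Luminescent P450-Glo read-out of CYP2D6 turnover of a luciferin substrate after NADPH-driven reaction of 30-45 min at room temperature. Compounds were first preincubated 15 min with enzyme at titrated concentrations; quinidine was the intraplate control.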

[8] = target: Cytochrome P450 2C9 (Homo sapiens) (UniProt P11712); assay: qHTS for inhibitors of CYP2C9 against the NCATS DSHEA and TCM libraries (AID 1919973);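 note: luminogenic pro-luciferin CYP2C9 substrate turned into luciferin with NADPH regeneration; % is set by controls: 0 for no effect and ±100 for the full control effect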
Chain of Cytochrome P450 2C9 (Homo sapiens) (P11712 whole entry, looked up): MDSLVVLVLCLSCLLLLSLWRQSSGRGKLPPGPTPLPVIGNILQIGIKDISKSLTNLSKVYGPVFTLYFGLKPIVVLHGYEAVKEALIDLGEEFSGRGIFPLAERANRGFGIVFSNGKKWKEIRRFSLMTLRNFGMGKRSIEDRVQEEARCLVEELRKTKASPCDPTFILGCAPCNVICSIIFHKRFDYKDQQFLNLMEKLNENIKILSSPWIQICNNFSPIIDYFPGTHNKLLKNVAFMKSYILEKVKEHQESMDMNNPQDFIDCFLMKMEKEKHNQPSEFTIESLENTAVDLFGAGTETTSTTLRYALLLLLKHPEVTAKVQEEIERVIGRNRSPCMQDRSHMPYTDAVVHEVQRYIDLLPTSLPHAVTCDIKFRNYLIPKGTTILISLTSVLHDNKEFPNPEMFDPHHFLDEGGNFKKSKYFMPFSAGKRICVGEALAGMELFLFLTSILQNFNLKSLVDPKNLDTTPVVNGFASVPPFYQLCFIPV
In short: as §2

[9] = target: Cytochrome P450 2C19 (Homo sapiens) (UniProt P33261); assay: qHTS for inhibitors of CYP2C19 against the NCATS DSHEA and TCM libraries (AID 1919974);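 note: luminescence from luciferin released by CYP2C19 oxidation of a pro-luciferin substrate; % is set by controls: 0 for no effect and ±100 for the full control effect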
Chain of Cytochrome P450 2C19 (Homo sapiens) (P33261 whole entry, looked up): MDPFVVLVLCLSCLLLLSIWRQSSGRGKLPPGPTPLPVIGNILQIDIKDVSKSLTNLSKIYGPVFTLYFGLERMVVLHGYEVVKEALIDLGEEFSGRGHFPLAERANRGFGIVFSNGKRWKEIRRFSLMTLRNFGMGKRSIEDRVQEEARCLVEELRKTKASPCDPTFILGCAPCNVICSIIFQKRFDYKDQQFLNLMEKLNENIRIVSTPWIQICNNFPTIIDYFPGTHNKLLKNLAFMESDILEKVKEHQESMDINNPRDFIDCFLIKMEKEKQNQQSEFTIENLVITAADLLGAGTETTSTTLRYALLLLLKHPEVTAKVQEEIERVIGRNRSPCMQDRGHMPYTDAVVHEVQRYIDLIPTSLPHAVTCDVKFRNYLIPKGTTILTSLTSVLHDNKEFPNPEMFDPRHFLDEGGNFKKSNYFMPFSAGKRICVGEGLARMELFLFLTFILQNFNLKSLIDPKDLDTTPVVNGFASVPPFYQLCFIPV
In short: as §2

[10] = KB-3-1 P-gp reporter qHTS against the NCATS DSHEA and TCM libraries (AID 1919975); note: 0% is about no effect
In short: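 Cell viability qHTS: 500 KB-3-1 cells/well, substances in titration, ~72 h, 37C; luminescent CellTiter-Glo read.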

[11] = target: Cytochrome P450 1A2 (Homo sapiens) (UniProt P05177); assay: qHTS for inhibitors of CYPIA2 against the NCATS DSHEA and TCM libraries (AID 1919976);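 note: light from luciferin formed by CYP1A2 from a pro-luciferin substrate; % is set by controls: 0 for no effect and ±100 for the full control effect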
Chain of Cytochrome P450 1A2 (Homo sapiens) (P05177 whole entry, looked up): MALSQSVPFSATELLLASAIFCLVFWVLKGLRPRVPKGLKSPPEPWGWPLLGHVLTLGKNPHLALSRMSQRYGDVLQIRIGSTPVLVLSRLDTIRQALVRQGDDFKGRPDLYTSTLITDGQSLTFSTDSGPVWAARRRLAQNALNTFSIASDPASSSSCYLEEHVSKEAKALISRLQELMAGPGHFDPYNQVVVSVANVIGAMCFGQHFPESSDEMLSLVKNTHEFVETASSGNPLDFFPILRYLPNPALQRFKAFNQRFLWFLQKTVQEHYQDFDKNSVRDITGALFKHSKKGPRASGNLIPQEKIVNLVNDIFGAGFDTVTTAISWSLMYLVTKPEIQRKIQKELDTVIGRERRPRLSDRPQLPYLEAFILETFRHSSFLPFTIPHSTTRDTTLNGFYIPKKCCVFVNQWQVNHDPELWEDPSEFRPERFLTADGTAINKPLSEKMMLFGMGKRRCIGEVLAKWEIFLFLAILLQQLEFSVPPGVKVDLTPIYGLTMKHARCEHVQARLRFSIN
In short: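 Human CYP1A2 with pro-luciferin substrate (typically 100 mM KPO4), 15 min preincubation with compound, then 1x NADPH regeneration for 30-45 min at room temperature in the dark. Luciferin quantified by luciferase luminescence; furafylline intraplate control.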

[12] = KB-8-5-11 P-gp reporter qHTS against the NCATS DSHEA and TCM libraries (AID 1919977); note: 0% is about no effect
In short: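 Viability of drug-resistant KB-8-5-11 cells is measured by CellTiter-Glo luminescence following roughly 72 h treatment at 37C. Substances were titrated, with bortezomib as intraplate control.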

[13] = qHTS Counterscreen for compound interference against the NCATS DSHEA and TCM libraries (AID 1919978); details: firefly luciferase detection reagent interference, luminescence;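 note: compounds preincubated with 1 µM D-luciferin or buffer before detection reagent; % of control where 0% means no effect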
In short: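 Interference check: test samples were incubated with D-luciferin (final 1 uM) or buffer only for 15 min, room temperature, in a qHTS titration up to 39.8 uM, then developed with detection reagent and read by luminescence.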

[14] = Dual reporter qHTS for agonist of Pregnane X Receptor (hPXR) against the NCATS DSHEA and TCM libraries: Fluorescence readout (AID 1920058); note: 0% is about no effect
In short: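 hPXR-Luc HepG2 cells, 2000/well in charcoal-stripped serum, attached 5 h, dosed for ~24 h at 37 °C. Fluorescence read is CellTiter-Fluor viability (Ex/Em 405/540 nm); rifampicin positive, tetraoctyl ammonium bromide (92 µM) cytotoxicity controls.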

[15] = target: Nuclear receptor subfamily 1 group I member 2 (Homo sapiens) (UniProt O75469); assay: Dual reporter qHTS for agonist of Pregnane X Receptor (hPXR) against the NCATS DSHEA and TCM libraries: Luminescence readout (AID 1920059); note: 0% is about no effect
Chain of Nuclear receptor subfamily 1 group I member 2 (Homo sapiens) (O75469 whole entry, looked up): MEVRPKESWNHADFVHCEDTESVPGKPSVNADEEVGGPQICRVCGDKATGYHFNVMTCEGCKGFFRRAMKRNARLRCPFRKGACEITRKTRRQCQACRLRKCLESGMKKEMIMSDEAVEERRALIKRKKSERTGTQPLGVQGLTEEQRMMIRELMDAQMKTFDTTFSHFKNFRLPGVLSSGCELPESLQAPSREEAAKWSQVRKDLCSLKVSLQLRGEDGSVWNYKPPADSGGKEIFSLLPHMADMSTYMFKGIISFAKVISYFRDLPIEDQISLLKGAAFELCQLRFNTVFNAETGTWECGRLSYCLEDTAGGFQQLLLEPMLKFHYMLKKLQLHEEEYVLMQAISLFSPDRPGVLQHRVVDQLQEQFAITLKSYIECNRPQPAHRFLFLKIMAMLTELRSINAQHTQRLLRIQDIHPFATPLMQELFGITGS
In short: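 Luminescent PXR reporter read (ONE-Glo) after a CellTiter-Fluor viability read, following 24 h, 37C treatment of HepG2 cells stably carrying hPXR-Luc.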

[16] = Dual reporter qHTS for antagonist of Pregnane X Receptor (hPXR) against the NCATS DSHEA and TCM libraries: Fluorescence Readout (AID 1920061); note: 0% is about no effect
In short: (§3)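 Antagonist mode: rifampicin 2 uM final co-added with compounds to hPXR-LucHepG2 cells for 24 h at 37C. Viability by CellTiter-Fluor, Ex/Em 405/540 nm, 1 h; reporter by ONE-Glo luminescence.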

7G8 = assay: qHTS profiling for inhibitors of Plasmodium falciparum proliferation (AID 504749); note: nearly all actives have a fitted effect of over 60% in size; note: potency is the fitted concentration of half-maximal effect;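 for activity, negative = inhibition: 0% = DMSO vehicle and full inhibition = artemisinin control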; details: P. falciparum in erythrocytes, SYBR Green DNA, 72 h; series mostly up to 28.7 µM
In short: as §1

[17] = target: Nuclear receptor subfamily 1 group I member 2 (Homo sapiens) (UniProt O75469); assay: Dual reporter qHTS for antagonist of Pregnane X Receptor (hPXR) against the NCATS DSHEA and TCM libraries: Luminescence Readout (AID 1920060);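 note: HepG2 cells carrying hPXR luciferase reporter stimulated with rifampicin at 2 µM; 0% is about no effect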
In short: as §3

[18] = measured here: PEO1 parental Z-AUC

CCCN1CCO[C@H]2c3cc(O)ccc3OC[C@@H]21
inactive: Potency [1] | outcome [2] | outcome [3]

COC(=O)[C@@]12C(=O)C(C)C(=O)[C@]1(C)C(C)=C[C@H]1[C@]3(C=O)CC[C@H](OC(C)=O)C(C)(C)[C@H]3CC[C@@]12C (stereo partly drawn)
inactive: outcome [2] | outcome [3]

CC(=O)OC12C(O)C(C)C3(O)C4C=C(C)C(=O)C4CC(CO)=CC3C1C2(C)C (stereo not drawn)
inactive: Potency [1] | outcome [2] | outcome [3]

CCc1[nH]c2ccc(OC)cc2c1CCN(C)C
inactive: outcome [2] | outcome [3]

COC1CC(O[C@H]2CC[C@]3(C=O)C4CC[C@]5(C)[C@@H](C6=CC(=O)OC6)CC[C@]5(O)[C@@H]4CC[C@]3(O)C2)OC(C)C1O[C@@H]1O[C@H](CO)[C@@H](O)[C@H](O)[C@H]1O (stereo partly drawn)
inactive: Potency [1] | outcome [2] | outcome [3]

C/C(=C\c1csc(C)n1)[C@@H]1C[C@@H]2O[C@]2(C)CCC[C@H](C)[C@H](O)[C@@H](C)C(=O)C(C)(C)[C@@H](O)CC(=O)O1
-2.7: Z-AUC [4, 18]
-2.48: Z-AUC ([4]; measured here: PEO4 Z-AUC)
active: Potency [4] 7.8 nM | Potency ([5]; parasite line A) 2 nM | Potency ([5]; parasite line B) 3.5 nM | Potency (3D7) 3.2 nM

Cc1cc(C(=O)CN2CCCC2)c(C)n1-c1ccc(F)cc1
inactive: Potency [1] | outcome [2] | outcome [3]

CNC(C)C(O)c1ccc(O)cc1 (stereo not drawn)
inactive: outcome [6] | outcome [7] | outcome [8] | Potency [9] | outcome [10] | outcome [11] | outcome [12] | max response [13] -3.49% | outcome [14] | outcome [15] | outcome [16] | activity, negative = inhibition ([5]; parasite line A) 5.26% | activity, negative = inhibition ([5]; parasite line B) -1.7% | Potency (3D7) | Potency (7G8)

C/C(O)=C(\C#N)C(=O)Nc1cc(Br)ccc1Br
0.627: Z-AUC ([4]; measured here: PEO4 Z-AUC)
0.336: Z-AUC [4, 18]
inactive: Z-AUC [4] -0.13

C[C@]12CC[C@H]3[C@@H]([C@H](O)CC4=CC(=O)CC[C@@]43C)[C@@H]1CC[C@@H]2O
inactive: Potency [1] | outcome [2] | outcome [3]

CC1C/C=C/C(O)C(O)CC/C=C/c2cc(O)cc(O)c2C(=O)O1 (stereo not drawn)
inactive: outcome [2] | outcome [3]

O=C/C=C/c1ccccc1
inactive: outcome [6] | outcome [7] | outcome [8] | outcome [10] | outcome [11] | outcome [12] | max response [13] 1.86% | outcome [14] | outcome [15] | outcome [17] | outcome [16] | activity, negative = inhibition ([5]; parasite line A) 8.58% | activity, negative = inhibition ([5]; parasite line B) -11% | Potency (3D7) | Potency (7G8)

CCN1CC2(COC)C3[C@@H](OC)C4C1C3(C1C[C@]3(O)[C@H](OC(=O)c5ccccc5)C1[C@]4(OC(C)=O)[C@@H](O)[C@@H]3OC)[C@H](OC)C[C@H]2O (stereo partly drawn)
inactive: Potency [1] | outcome [2] | outcome [3]

C=C[C@H]1[C@H](O[C@@H]2O[C@H](CO)[C@@H](O)[C@H](O)[C@H]2O)OC=C2C(=O)OCC[C@H]21
inactive: Potency [1] | outcome [2] | outcome [3]

COc1cc2c(cc1OC)[C@@]13CCN4CC5=CCO[C@H]6CC(=O)N2[C@H]1[C@H]6[C@H]5C[C@H]43
inactive: Potency [1] | outcome [2] | outcome [3]

CCC(C)(C#N)O[C@@H]1O[C@H](CO)[C@@H](O)[C@H](O)[C@H]1O (stereo partly drawn)
inactive: Potency [1] | outcome [2] | outcome [3]

OCCCCC#Cc1cncc(OC[C@@H]2CCN2)c1
inactive: Potency [1] | outcome [2] | outcome [3]

C=C1[C@@H]2CC[C@@]3(C)[C@H](c4ccoc4)OC(=O)C[C@]13O[C@H]1CC(=O)C(C)(C)[C@H](C(OC(C)=O)C(=O)OC)[C@]12C (stereo partly drawn)
inactive: Potency [1] | outcome [2] | outcome [3]

CC[C@H]1CN2CC[C@H]1C[C@@H]2[C@@H](O)c1ccnc2ccc(OC)cc12
inactive: Potency [1] | outcome [2] | outcome [3]

N#C[C@@H](O[C@@H]1O[C@H](CO[C@@H]2O[C@H](CO)[C@@H](O)[C@H](O)[C@H]2O)[C@@H](O)[C@H](O)[C@H]1O)c1ccccc1
inactive: Potency [1] | outcome [2] | outcome [3]

C=CC(C)(O)CC/C=C(\C)C(=O)O[C@H]1[C@H](O)[C@@H](CO)O[C@@H](OC(=O)[C@]23CCC(C)(C)CC2C2=CCC4[C@@]5(C)CC[C@H](O[C@@H]6O[C@H](CO[C@@H]7OC[C@H](O)[C@H](O)[C@H]7O[C@@H]7OC[C@@H](O)[C@H](O)[C@H]7O)[C@@H](O)[C@H](O)[C@H]6O)C(C)(C)C5CC[C@@]4(C)[C@]2(C)CC3)[C@@H]1OC1OC(C)C(O[C@@H]2OC[C@@H](O)[C@H](O[C@@H]3OC[C@@H](O)[C@H](O)[C@H]3O)[C@H]2O)C(O)C1O (stereo partly drawn)
inactive: activity change, negative = thiol reactive [1] 28.2% [at 11.5 µM] | activity, negative = inhibition [2] 1.73% [at 11.6 µM] | redox activity (% of DA3003) [3] -6.27% [at 11.5 µM]

Clc1ccc(N2C[C@H]3CC[C@@H](C2)N3)nn1
inactive: Potency [1] | outcome [2] | outcome [3]

C[C@]12CC[C@H]3[C@@H](CC[C@@]45O[C@@H]4C(O)=C(C#N)C[C@]35C)[C@@H]1CC[C@@H]2O
0.794: Z-AUC ([4]; measured here: PEO4 Z-AUC)
inactive: Z-AUC [4] 0.0842
0.943: Z-AUC [4, 18]
